ChEMBL document CHEMBL3988442, “University of Dundee, Small-Polar-MMV Screening Library” (2021)
The campaign covered roughly 69,000 compounds. About 1,000 (1.4%) showed an effect of 50% or more. The list comes from a sample in which strong results are over-represented; it also holds similar structures and randomly drawn compounds.

System: Leishmania donovani
Assay: Leishmania intramacrophage assay
Format: functional, organism-based
Design: scale not given: in the data most compounds retested in dose-response had high values

SMILES: CCNc1ncc(-c2cc(-c3ccn(C)c3)nc(N)c2C#N)cn1
- Percent Effect (30.3 µM, […]): -7.222%

SMILES: O=C(CCOCc1ccccc1)NS(=O)(=O)N1CCOc2ccccc21
- Percent Effect (30.3 µM, […]): 54.49%

SMILES: Cl.O=C(Nc1cc(C(F)(F)F)c[nH]c1=O)C1CCCCN1 (stereo not given)
- Percent Effect (30.3 µM, […]): 10.48%

SMILES: CN1CCCN(C(=O)c2nc3sccn3c2-c2ncc[nH]2)CC1
- Percent Effect (30.3 µM, […]): 0.9103%

SMILES: O=C(Nc1cc(C(F)(F)F)c[nH]c1=O)C1CCNCC1
- Percent Effect (30.3 µM, […]): 29.22%

SMILES: Cc1cc2nc(C(C)C)cc(N3CCC(O)CC3)n2n1
- Percent Effect (30.3 µM, […]): 27.64%

SMILES: Cc1cc(C)cc(C(=O)NCCS(=O)(=O)N2CCSCC2)c1
- Percent Effect (30.3 µM, […]): -32.85%

SMILES: COc1ccc(-c2cc(CNc3ncnc4c3CCNCC4)no2)cc1
- Percent Effect (30.3 µM, […]): 66.16%

SMILES: CC(O)CN1CCN(C(=O)c2ccc3c(c2)COC3)CC1 (stereo not given)
- Percent Effect (30 µM, 30.03 µM): 9.428%

SMILES: CNC(=O)N1C[C@H]2N(c3ncccn3)CCC[C@@]2(C(=O)NCC2CC2)C1
- Percent Effect (30.3 µM, […]): 18.69%

SMILES: Cc1csc2c(N3CCC(NCCCC4CCOC4)CC3)ncnc12 (stereo not given)
- Percent Effect (30.3 µM, […]): 10.77%

SMILES: O=c1[nH]ncc(NCCOc2ccc3c(c2)CCC3)c1Cl
- Percent Effect (30.3 µM, […]): 53.95%

SMILES: Cc1ccccc1CC1(CO)CCCN(c2ncnc3sccc23)C1 (stereo not given)
- Percent Effect (30.3 µM, […]): 67.14%

SMILES: Cc1nc(C2CCCNC2)cc(N(C)CCc2cn[nH]c2)n1 (stereo not given)
- Percent Effect (30.3 µM, […]): 29.46%

SMILES: Cc1ccc(C(=O)N2CCC3(CCN(Cc4ccccn4)C3=O)C2)cn1 (stereo not given)
- Percent Effect (30.3 µM, […]): 50.83%

SMILES: O=C(O)C(F)(F)F.O=C(c1ccno1)N1CCO[C@@H]2CC(COCc3ccccn3)C[C@H]21 (stereo not given in full)
- Percent Effect (30.3 µM, […]): 6.888%

SMILES: CN(C)C[C@@H]1CN(Cc2ccccc2C#N)C[C@@H]1CO
- Percent Effect (30.3 µM, […]): -11.66%

SMILES: CCCc1nnnn1Cc1cn2c(C)cccc2n1
- Percent Effect (30.3 µM, […]): 19.02%

SMILES: O=C1CCCc2[nH]c(=O)c(C(=O)N3CCc4ccccc4C3)cc21
- Percent Effect (30.3 µM, […]): 0.8668%

SMILES: NCCc1nc(N(Cc2nccs2)C2CC2)c2ccccc2n1
- Percent Effect (30.3 µM, […]): -16.71%

SMILES: Cc1nn(C)c(C)c1-c1cnc(C2CCCN(S(C)(=O)=O)C2)cn1 (stereo not given)
- Percent Effect (30.3 µM, […]): 19.29%

SMILES: CCc1nc(C2CCCN2CCC(=O)N2CCc3ccccc32)no1 (stereo not given)
- Percent Effect (30 µM): -5.363%

SMILES: Cc1cc(C(=O)Nc2nnn[nH]2)ccc1I
- Percent Effect (30.3 µM, […]): 2.496%

SMILES: O=C(O)C(F)(F)F.O=C(O)C(F)(F)F.O=C(O)C(F)(F)F.c1cncc(COCc2cncc3c2CCN(Cc2ccoc2)C3)c1
- Percent Effect (30.3 µM, […]): 3.293%

SMILES: Cc1nc(N2CCCC2)nc2c1CCN(C(=O)c1ccoc1C)CC2
- Percent Effect (30.3 µM, […]): 54.38%

SMILES: Cc1cc(C(=O)N2CCc3nc(N4CCCC4)nc(C)c3CC2)c(C)o1
- Percent Effect (30.3 µM, […]): 44.41%

SMILES: Cc1nc(N2CCCC2)nc2c1CCN(C(=O)N1CCCC1)CC2
- Percent Effect (30.3 µM, […]): -2.559%

SMILES: CCn1ccc(C(=O)N2CCCC2(C)c2nc(C)cc(N(C)C)n2)n1 (stereo not given)
- Percent Effect (30.3 µM, […]): 26.06%

SMILES: CC(C)CNC(=O)C(C)N1CCN(C2CCN(C(C)C)CC2)CC1 (stereo not given)
- Percent Effect (30.3 µM, […]): 19.26%

SMILES: CCN(CC)C(=O)CN1CCCC(c2nc(C)c3c(n2)N(C)CCC3)C1 (stereo not given)
- Percent Effect (30.3 µM, […]): 94.66%

SMILES: CCN(CC)C(=O)CN1CCC(c2nc(C)c3c(n2)N(C)CCC3)CC1
- Percent Effect (30.3 µM, […]): -13.08%

SMILES: CCC(=O)N1CCC(c2nc(C)c3c(n2)N(C)CCC3)CC1
- Percent Effect (30.3 µM, […]): 31.8%

SMILES: CS(=O)(=O)NCC1CCCN(C(=O)Nc2cccnc2N2CCCC2)C1 (stereo not given)
- Percent Effect (30 µM, 30.03 µM): 4.026%

SMILES: CS(=O)(=O)NC1CCCN(C(=O)Nc2cccnc2)C1 (stereo not given)
- Percent Effect (30 µM): -4.572%

SMILES: CS(=O)(=O)NC1CCCN(C(=O)Nc2cccnc2N2CCCC2)C1 (stereo not given)
- Percent Effect (30.3 µM, […]): 64.13%

SMILES: CCOCc1cncc2c1CCN(C(=O)c1cscn1)C2.O=C(O)C(F)(F)F
- Percent Effect (30.3 µM, […]): 5.62%

SMILES: Cc1ccc(C(=O)NC2CCCN(S(C)(=O)=O)C2)c(=O)[nH]1 (stereo not given)
- Percent Effect (30.3 µM, […]): 4.219%

SMILES: Cc1ccc(C(=O)NC2CCN(S(C)(=O)=O)CC2)c(=O)[nH]1
- Percent Effect (30.3 µM, […]): 59.71%

SMILES: Cc1ccc(C(=O)NC2CCN(C(C)C)C2)c(=O)[nH]1 (stereo not given)
- Percent Effect (30.3 µM, […]): 39.11%

SMILES: CNC(=O)C1CN(c2cc(C)ncn2)CCN1Cc1ccccc1 (stereo not given)
- Percent Effect (30.3 µM, […]): -5.457%

SMILES: CCOC(=O)N1CCN(C(=O)c2cc(-c3ccc(Cl)cc3Cl)on2)CC1
- Percent Effect (30.3 µM, […]): 18.25%

SMILES: CCOC(=O)N1CCN(C(=O)c2cc(-c3ccccc3F)on2)CC1
- Percent Effect (30.3 µM, […]): -28.98%

SMILES: CCOC(=O)N1CCN(C(=O)c2cc(-c3ccc(C)cc3)on2)CC1
- Percent Effect (30.3 µM, […]): 67.95%

SMILES: Cn1cc(C(=O)N2CC[C@@H]3[C@@H]2CCN3c2ncc(F)cn2)cn1.O=C(O)C(F)(F)F
- Percent Effect (30.3 µM, […]): 4.387%

SMILES: Cc1ccsc1CNC(=O)c1ccc(N2CCOC2=O)cc1
- Percent Effect (30.3 µM, […]): -0.1452%

SMILES: COc1cccc(COC(C)C(=O)N(C)Cc2nnc3n2CCC3)c1 (stereo not given)
- Percent Effect (30.3 µM, […]): -15.17%

SMILES: Cc1cc(C(=O)NC(COCC(C)C)c2ccco2)no1 (stereo not given)
- Percent Effect (30.3 µM, […]): 10.39%

SMILES: COc1ncc(CN(CCN(C)C)Cc2ccc(C)s2)cn1
- Percent Effect (30.3 µM, […]): 1.942%

SMILES: CCc1ccc(CN(CCN(C)C)Cc2ccc(C)s2)nc1
- Percent Effect (30.3 µM, […]): 60.62%

SMILES: CCNc1ncc(CN(CCN(C)C)Cc2ccc(C)s2)cn1
- Percent Effect (30.3 µM, […]): 7.089%
